Gal4-VP16 FLuc = counter-screen for ROR gamma inhibitors: Gal4-VP16 reporter; Drosophila S2 Gal4-VP16 UAS-luciferase, luminescence, 20 h; Potency, µM (doses to about 53.6 µM), actives largely listed as inhibitors; 3.5% of 310,000 active; AID 2546;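 further: Gal4-VP16 expression switched on by copper sulfate through the metallothionein promoter; nearly all actives have a fitted effect of over 50% in size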
RORg inh = inhibitors of mouse ROR gamma transcriptional activity. Potency, µM (highest dose often 53.6 µM), actives largely listed as inhibitors. 5.4% of 310,000 active. Drosophila S2 Gal4-RORgamma UAS-luciferase reporter, 20 h. P51450; further: nearly all actives have a fitted effect of over 60% in size
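Drosophila S2 cells stably expressing Gal4-DBD/mouse RORγ fusion under metallothionein promoter plus UAS-luciferase; compound 1 h, then 700 uM CuSO4 induction for 20 h at ambient temperature; inhibition read as reduced luminescence.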
TDP1 block = blocks human tyrosyl-DNA phosphodiesterase 1; 0.28% of 350,000 active; recombinant TDP1, AlphaScreen DNA substrate cleavage; AID 485290; Q9NUW8; Potency, µM (titrated, usually from 130 µM), usual class: inhibitors; further: nearly all actives have a fitted effect of over 40% in size
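AlphaScreen read-out: signal falls as enzyme removes the 3' tyrosine-FITC from a 5'-biotinylated DNA oligo (15 nM, 5 min, RT). Enzyme was E. coli-made recombinant Tdp1 at 1 nM, exposed to compound for 15 min beforehand; beads 10 ug/ml, 10 min.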
DT40 TDP1 no CPT = qHTS for Inhibitors of human tyrosyl-DNA phosphodiesterase 1 (TDP1): qHTS in cells in absence of CPT; Potency, µM (top dose mostly 46.2 µM), actives largely listed as inhibitors; AID 686978, 2013; DT40 Tdp1-/- hTDP1 cells, no CPT, ATP luminescence, 48 h; 15% of 420,000 active; further: nearly all actives have a fitted effect of over 55% in size
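Growth of hTDP1-complemented DT40 Tdp1-knockout cells is measured by ATP luminescence after at least 48 hr compound exposure at 37 °C, with DMSO substituting for the 20 nM CPT used in the parallel screen.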
TDP1 cell CPT = DT40-hTDP1 cell growth loss with CPT; Potency, µM (titrated, usually from 46.2 µM), actives largely listed as inhibitors; 12% of 420,000 active; chicken DT40 Tdp1-/-;hTDP1 cells + 20 nM CPT, ATP luminescence, 48 h; AID 686979; further: nearly all actives have a fitted effect of over 55% in size
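Chicken DT40 Tdp1-/- cells stably complemented with human TDP1 were seeded at 400 cells/well in medium containing 20 nM camptothecin, exposed to pin-transferred compounds, and grown at 37 °C for at least 48 hr. Viability was read as ATP luminescence.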
A number is an active result; n = inactive; u = inconclusive; x = no result given; [ ] = another dose, or the depositor's remark. Rows were chosen to be rich in hits. Some 19% of all compounds tested hit in one or more screens of this group. The call rests on the fitted dose curve; in most records, active means well fitted curve in the direction sought with a large enough effect; inconclusive means small, poorly fitted or top-dose-only effect, or another doubt; inactive means no such curve, though single readings can be large; an effect the other way counts as inactive or inconclusive.

SMILES	Gal4-VP16 FLuc	RORg inh	TDP1 block	DT40 TDP1 no CPT	TDP1 cell CPT
CC(C)NC(=O)N1[C@H](c2cccs2)[C@@H](C)C(=O)[C@@H](C)[C@@H]1c1cccs1	x	x	n	u	14.6µM
Cc1cc(Br)ccc1NC(=O)CN(C)C(=O)c1cc(S(=O)(=O)N(C)C)ccc1N1CCCC1	n	n	n	u	n
COc1ccc(CCNC(=O)c2cc3c(=O)n(C)c4ccccc4c3s2)cc1OC	x	x	n	u	n
COc1ccc(Br)cc1CN(C)C(=O)c1ccccc1OCc1c(C)noc1C	x	x	n	16µM	u
Cc1cnc(NC(=O)CCCc2nc3ccccc3s2)s1	n	n	n	23µM	15µM
CCOC(=O)c1ccc(NC(=O)Nc2ccon2)cc1	n	n	n	0.018µM	0.0073µM
COc1ccccc1NS(=O)(=O)c1cccc(C(=O)N/N=C/c2c(C)nn(-c3ccccc3)c2N2CCCC2)c1	n	n	n	21µM	21µM
COc1ccc(C(=O)Nc2nnc(SCc3cc(=O)c4cc(C)cc(C)c4[nH]3)s2)cc1	x	x	n	n	n
COc1ccc(/C=C2/SC(=S)N(n3c(C)ccc3C)C2=O)cc1	n	n	n	15µM	u
COc1cc(/C=C/C(=O)N(C)c2ccccc2C(=O)O)cc(OC)c1OC	n	n	n	n	n
CC(C)NC(=O)C1(C)Cc2c(-c3ccc(C(N)=O)cc3)ccnc2O1 (stereo unspecified)	x	x	x	n	n
Cc1ccc(C)c(S(=O)(=O)N/N=C/c2ccc(N(C)C)cc2)c1	n	n	n	n	n
CN(CC(=O)Nc1cccc(F)c1)C(=O)c1cc(-c2ccccc2)nc2ccccc12	x	x	n	u	u
COc1cc(C2NC(=O)NC(C)=C2C(C)=O)cc(OC)c1OC (stereo unspecified)	n	n	n	n	n
CC(C)(C)c1ccc(OCC(=O)NCCN2CCOCC2)cc1	n	n	x	n	n
COC(=O)c1ccccc1NC(=O)Nc1cc(C)ccn1	n	n	n	n	n
CCOc1ccc(-c2nc(CNC(=O)Nc3ccccc3)c(C)o2)cc1	x	x	n	n	n
C=CCNC(=O)C(=O)NCCCN1CCOCC1	n	n	n	n	n
CCOc1ccccc1N1CCN(C(=O)Nc2ccc(F)c(Cl)c2)CC1	n[0.365 µM]	n	n	23µM	u
O=C(NC1CCCCC1)N1CCN(c2ccc(Cl)cc2)CC1	n	n	n	u	u
CCn1c(=O)c(C(C)=O)nc2ccccc21	n	n	n	n	n
O=[N+]([O-])c1cc(-n2cnnn2)ccc1N1CCC(Cc2ccccc2)CC1	u	n	n	9.2µM	23.1µM
Cn1c(C(=O)NCCc2ccccc2)cc2cc(S(=O)(=O)N3CCCCC3)ccc21	x	x	n	u	15µM
CCCn1nc(C(=O)OCC(=O)c2ccccc2)c2ccccc2c1=O	n	n	n	n	n
CC(O)CNc1ncnc2cc(-c3ccc(F)cc3)sc12 (stereo unspecified)	u	n	n	u	u
SMILES	Gal4-VP16 FLuc	RORg inh	TDP1 block	DT40 TDP1 no CPT	TDP1 cell CPT
O=C(c1ccc([N+](=O)[O-])cc1)N1CCSC1c1ccc(Br)cc1 (stereo unspecified)	n	n	n	18.4µM	u
CCN(C[C@H]1N[C@@](CC)(C(=O)OC)[C@H]2C(=O)N(Cc3ccccc3)C(=O)[C@@H]12)C(=O)C1CCCCC1	x	x	n	u	n
NC(=S)N/N=C1\CCSc2ccc(Cl)cc21	10µM	2µM	x	18µM	21µM
CC1CCN(S(=O)(=O)c2ccc3c(c2)N(CC(=O)O)C(=O)CO3)CC1	x	x	n	16µM	15µM
CCOc1ccc(/C=C2/SC(=S)N(n3c(C)ccc3C)C2=O)cc1	n	u	n	u	n
CC(=O)c1ccc(NC(=O)c2nc(-c3ccccc3)n(-c3ccc(C)cc3)n2)cc1	x	x	n	18.4µM	u

From PubChem
